# About 83,000 compounds went through this panel and 20% of them were active in at least one assay; those are over-represented in the sample as a whole.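 Single-concentration screen, 48 h exposure, 96-well plates. Endpoint: percent growth. Below 10 = active.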 A number with no mark means an inactive call. The source made the active and inactive calls.
# Tested on: K-562 leukemia
# Test: NCI-60 one-dose screen, 48 h (100 = growth as untreated, 0 = no growth, -100 = all killed)
# Conditions: 10 µM unless noted
row,SMILES,growth
1,COc1cc(C(=O)n2nc(N3CCN(C)CC3)c3cc(N)ccc32)cc(OC)c1OC,10.4%
2,O=C1N[C@@H]2NC(=[N+]3CCOCC3)N[C@@H]2N1,98.6%
3,N#Cc1c(N)nnn1Cc1cc(=O)oc2c1ccc1ccccc12,93.6%
4,COc1cc(OC)cc(C2=C3CC[C@@H]4[C@H](CC[C@]5(C)C(=O)CC[C@@H]45)C3=CC3C(O)c4cccnc4N4C(=O)COC234)c1 (stereo not given in full),92.7%
5,C=C(C)[C@@H]1CC[C@]2(C(=O)N3CCN(C)CC3)CC[C@]3(C)[C@H](CC[C@@H]4[C@@]5(C)CC(=C/c6ccncc6)/C(=N/O)C(C)(C)[C@@H]5CC[C@]43C)[C@@H]12,34.4%
6,CN1CCN(Cc2ccc3c(NNC(=O)c4ccccc4)nc4cc(F)ccc4n23)CC1,13.6%
7,CCOC(=O)c1c2c(n3ccc(C)cc13)C(=O)c1ccccc1C2=O,75.7%
8,CCCC(=O)NC(c1ccc2c(c1)OCO2)c1ccc2cccnc2c1O (stereo not given),7.6% (active)
9,Cc1nc2sc(C(=O)Nc3ccccc3)c(N)c2cc1C(=O)c1ccccc1,32.4%
10,COC(=O)c1ccc2c(c1)C(=O)c1c-2n(CCCN)c(=O)c2cc([N+](=O)[O-])ccc12,-100% (active)
11,CO[C@]12C=C/C(=C(/C(=O)OCc3cccnc3)C(=O)CCCCCCCC[C@@]3(OC)C=C/C(=C(/C(=O)OCc4cccnc4)C(=O)CCCCCCCC1)O3)O2,1.46% (active)
12,Brc1c2c(c(Br)c3ccccc13)CCCC2,94.7%
13,Cc1cc2c([nH]1)CSc1cc(S(=O)(=O)c3ccccc3)c(=O)[nH]c1-2,17% [100 µM]
14,CC1=C(Nc2ccc(N3CCN(C)CC3)cc2)C(=O)c2cncnc2C1=O,9.68% (active)
15,CCCCCCC1(C)NCCO1 (stereo not given),104%
16,C#CCOc1cccc(Nc2ncnc3ccc(NC(=O)CCl)cc23)c1,-13.1% (active)
17,COc1ccc(C(=O)C2C(c3ccc(OC)cc3)CN(C)C23C(=O)Nc2ccccc23)cc1 (stereo not given),77.1%
18,CCN(CC)CCNC(=O)c1cn2ncnc(Oc3ccc(NC(=O)Nc4ccc(Cl)c(C(F)(F)F)c4)c(F)c3)c2c1C,-23% (active)
19,CC(=O)OCc1nc(C#N)c(N(C)C)o1,99.2%
20,CN[C@]12CC3(C=CC(=O)C=C3)O[C@@]1(Cc1ccc(OC)cc1)N(C)C(=O)N2,7.19% (active)

row,SMILES,growth
1,C=C(CNCCc1ccc(O)cc1)[C@@H]1CC[C@]2(CO)CC[C@]3(C)[C@H](CC[C@@H]4[C@@]5(C)CCC(NCCO)C(C)(C)[C@@H]5CC[C@]43C)[C@@H]12 (stereo not given in full),-49% (active)
2,O=C1/C(=C\c2cn(-c3ccccc3)nc2-c2ccc(-c3cccs3)cc2)CCc2ccccc21,17.6%
3,Cc1ccc(-c2nn(-c3ccccc3)cc2C=C2C(=O)ON=C2C(C)C)cc1,34.2%
4,CC/C(=C(/c1ccc(Cl)cc1)c1ccc(OCCN2CCCC2)cc1)c1ccc(OC)cc1,5% (active)
5,Cc1c(-c2nc3ccc(F)cc3c(=O)[nH]2)c2ccccc2n1C,15%
6,COC1=CC(c2ccc[nH]2)=N/C1=C\c1[nH]c(C)c(C(=O)OCc2ccccc2)c1C,2.63% (active)
7,COc1ccc(C/C(C)=C(/c2ccc(OCCN3CCCCC3)cc2)c2ccc(OC(=O)NCc3ccccc3)cc2)cc1,-56.3% (active)
8,CC(C)N1CN2C(=S)NC3C2N(C1)C(=S)N3C (stereo not given),102%
9,CCCCN[C@H]1CC[C@@]2(C)[C@@H](CC[C@@]3(C)[C@H]2[C@H](O)C[C@H]2/C(=C(\CCC=C(C)C)C(=O)OC)[C@@H](OC(C)=O)C[C@@]23C)[C@@H]1C,30.5%
10,O=[N+]([O-])c1ccc(-c2nc(N3CCOCC3)c3c4c(sc3n2)CCCC4)cc1,99.6%
11,COc1cc(N2C(=O)[C@H](O)C2c2ccc(SC)cc2)cc(OC)c1OC (stereo not given in full),5.68% (active)
12,C#Cc1ccc(NC(=O)c2ccc(/C=C/C(=O)c3nccn3C)cc2)cc1,1.98% (active)
13,Cc1nnc(NC(=O)c2nc(S(=O)(=O)Cc3ccc(F)cc3)ncc2Cl)s1,-23.8% (active)
14,Cc1ccccc1/C=C1\CN(C(=O)OC(C)(C)C)C/C(=C\c2ccccc2C)C1=O,5.76% (active)
15,C[C@]12C=CC(=O)C=C1CCC1C2[C@@H](O)C[C@@]2(C)C1CC[C@]2(O)C(=O)COC(=O)CCC(=O)O (stereo not given in full),104%
16,O=C(Cn1c2c(c3ccccc31)CCCC2)Nc1ccc(-c2nc3ccccc3s2)cc1,74.4%
17,Cc1cc(Cl)ccc1Nc1nc(C(F)(F)F)ccc1C(=O)N/N=C/c1ccc([N+](=O)[O-])cc1,-1.48% (active)
18,O=C(Nn1c2c(sc1=NCc1ccccc1)C(=O)c1ccccc1C2=O)c1cc2ccc1CCc1ccc(cc1)CC2,48.8%
19,CC(C)c1ccc(COCc2cc(CN3CCCC3)c(O)c3ncccc23)cc1,3.96% (active)
20,Cn1cccc1C(=O)C1C(c2cccc([N+](=O)[O-])c2)C2C3CCCCC3CN2C12C(=O)Nc1ccc(Cl)cc12 (stereo not given),33.4%

# Source: PubChem BioAssay (NCI)
